# Experimental data: PubChem BioAssay (EPA / NIEHS)
# Results filed as inconclusive are left out. Calls of active or inactive are those of the source. Rule for the calls, unless noted: active = hit-call score of the fitted dose curve at least 0.9, where 1 is the maximum; inactive = score below 0.9.
# Experiments:
# [1] = biological target: Oxysterols receptor LXR-alpha (Homo sapiens) (UniProt Q13133); assay: ATG_LXRa_TRANS: Attagene TRANS-FACTORIAL HepG2 Assay for human Liver X Receptor alpha (LXRa) (AID 2282980; active = hit-call score of the fitted dose curve at least 0.9, where 1 is the maximum); conditions: HepG2 Attagene TRANS reporter, LXRa transactivation
# Sequence of Oxysterols receptor LXR-alpha (Homo sapiens) (Q13133 whole entry, looked up, the tested form may be a part): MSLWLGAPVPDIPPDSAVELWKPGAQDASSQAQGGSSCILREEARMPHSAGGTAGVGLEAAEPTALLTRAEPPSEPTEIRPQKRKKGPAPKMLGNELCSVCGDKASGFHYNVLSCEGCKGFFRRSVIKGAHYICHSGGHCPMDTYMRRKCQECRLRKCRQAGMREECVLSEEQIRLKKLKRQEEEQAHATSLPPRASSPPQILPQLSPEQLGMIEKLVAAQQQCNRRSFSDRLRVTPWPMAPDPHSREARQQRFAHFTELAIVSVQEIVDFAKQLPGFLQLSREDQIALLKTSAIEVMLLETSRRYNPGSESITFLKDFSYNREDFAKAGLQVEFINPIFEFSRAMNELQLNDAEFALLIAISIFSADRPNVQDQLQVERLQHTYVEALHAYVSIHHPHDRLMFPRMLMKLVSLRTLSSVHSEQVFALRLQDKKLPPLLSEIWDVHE
# In short: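 Chemical-induced reporter mRNA measured by RT-PCR with fluorescent labelling and capillary electrophoresis after 24 h dosing of transiently transfected HepG2 cells expressing exogenous NR-Gal4 chimeras; increases scored against DMSO baseline.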
# [2] = biological target: Oxysterols receptor LXR-beta (Homo sapiens) (UniProt P55055); assay: ATG_LXRb_TRANS: Attagene TRANS-FACTORIAL HepG2 Assay for human Liver X Receptor beta (LXRb) (AID 2282981; active = hit-call score of the fitted dose curve at least 0.9, where 1 is the maximum); conditions: HepG2 Attagene TRANS GAL4-LXRb reporter, mRNA
# Sequence of Oxysterols receptor LXR-beta (Homo sapiens) (P55055 whole entry, looked up, the tested form may be a part): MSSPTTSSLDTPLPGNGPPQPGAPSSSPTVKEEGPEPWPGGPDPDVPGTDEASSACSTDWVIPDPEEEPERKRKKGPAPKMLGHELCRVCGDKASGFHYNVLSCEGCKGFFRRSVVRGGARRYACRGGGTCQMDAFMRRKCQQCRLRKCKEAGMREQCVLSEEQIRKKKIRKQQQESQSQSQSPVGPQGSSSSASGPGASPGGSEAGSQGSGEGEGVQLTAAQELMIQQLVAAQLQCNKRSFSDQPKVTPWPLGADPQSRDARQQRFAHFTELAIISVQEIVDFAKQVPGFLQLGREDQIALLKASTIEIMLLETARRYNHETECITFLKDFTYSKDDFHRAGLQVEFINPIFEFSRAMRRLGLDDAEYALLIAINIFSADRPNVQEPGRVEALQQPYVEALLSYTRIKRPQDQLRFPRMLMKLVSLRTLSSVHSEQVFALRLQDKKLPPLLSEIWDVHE
# In short: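 Multiplexed reporter assay, HepG2, 24 h dosing. Fluorescence of labelled RT-PCR products after capillary electrophoresis gives transcript level; positive fitting direction relative to DMSO.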
# [3] = biological target: Hepatocyte nuclear factor 4-alpha (Homo sapiens) (UniProt P41235); assay: ATG_HNF4a_TRANS: Attagene TRANS-FACTORIAL HepG2 Assay for human Hepatocyte Nuclear Factor 4 alpha (HNF4a) (AID 2282982; active = hit-call score of the fitted dose curve at least 0.9, where 1 is the maximum); conditions: HepG2 HNF4a transactivation reporter, mRNA readout
# Sequence of Hepatocyte nuclear factor 4-alpha (Homo sapiens) (P41235 whole entry, looked up, the tested form may be a part): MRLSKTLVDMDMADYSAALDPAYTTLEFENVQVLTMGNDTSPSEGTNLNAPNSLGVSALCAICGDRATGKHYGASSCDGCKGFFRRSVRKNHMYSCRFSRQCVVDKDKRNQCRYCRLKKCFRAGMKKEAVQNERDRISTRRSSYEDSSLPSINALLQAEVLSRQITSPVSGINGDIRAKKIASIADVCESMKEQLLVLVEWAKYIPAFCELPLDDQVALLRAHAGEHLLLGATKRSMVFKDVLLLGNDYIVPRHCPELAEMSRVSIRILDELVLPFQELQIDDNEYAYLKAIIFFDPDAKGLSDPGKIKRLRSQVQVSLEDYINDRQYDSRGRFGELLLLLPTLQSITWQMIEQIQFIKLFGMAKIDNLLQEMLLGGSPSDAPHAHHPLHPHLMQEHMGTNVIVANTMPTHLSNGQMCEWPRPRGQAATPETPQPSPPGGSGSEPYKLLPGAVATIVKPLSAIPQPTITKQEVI
# In short: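 Endpoint reflects transcriptional activation of a GAL4-UAS reporter by an HNF4a-GAL4 chimera in transfected HepG2 cells, 24 h post-dosing. Fluorescence from RT-PCR products separated by capillary electrophoresis; DMSO baseline.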
# [4] = ATG_M_06_TRANS: Attagene TRANS-FACTORIAL HepG2 Assay for M06 Transcription Factor (Internal Marker) (AID 2282983; active = hit-call score of the fitted dose curve at least 0.9, where 1 is the maximum); conditions: HepG2 Attagene TRANS M06 internal marker reporter
# In short: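 Background-control reporter readout: after 24 h chemical exposure of transiently transfected HepG2 (GAL4-UAS reporter units), mRNA quantified by RT-PCR with fluorescent labeling and capillary electrophoresis. Gain-of-signal fitting against DMSO baseline.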
# [5] = biological target: Nuclear receptor subfamily 4 group A member 2 (Homo sapiens) (UniProt P43354); assay: ATG_NURR1_TRANS: Attagene TRANS-FACTORIAL HepG2 Assay for human Nuclear Receptor Related Protein 1 (NURR1) (AID 2282985; active = hit-call score of the fitted dose curve at least 0.9, where 1 is the maximum); conditions: HepG2 Attagene TRANS reporter, mRNA readout
# Sequence of Nuclear receptor subfamily 4 group A member 2 (Homo sapiens) (P43354 whole entry, looked up): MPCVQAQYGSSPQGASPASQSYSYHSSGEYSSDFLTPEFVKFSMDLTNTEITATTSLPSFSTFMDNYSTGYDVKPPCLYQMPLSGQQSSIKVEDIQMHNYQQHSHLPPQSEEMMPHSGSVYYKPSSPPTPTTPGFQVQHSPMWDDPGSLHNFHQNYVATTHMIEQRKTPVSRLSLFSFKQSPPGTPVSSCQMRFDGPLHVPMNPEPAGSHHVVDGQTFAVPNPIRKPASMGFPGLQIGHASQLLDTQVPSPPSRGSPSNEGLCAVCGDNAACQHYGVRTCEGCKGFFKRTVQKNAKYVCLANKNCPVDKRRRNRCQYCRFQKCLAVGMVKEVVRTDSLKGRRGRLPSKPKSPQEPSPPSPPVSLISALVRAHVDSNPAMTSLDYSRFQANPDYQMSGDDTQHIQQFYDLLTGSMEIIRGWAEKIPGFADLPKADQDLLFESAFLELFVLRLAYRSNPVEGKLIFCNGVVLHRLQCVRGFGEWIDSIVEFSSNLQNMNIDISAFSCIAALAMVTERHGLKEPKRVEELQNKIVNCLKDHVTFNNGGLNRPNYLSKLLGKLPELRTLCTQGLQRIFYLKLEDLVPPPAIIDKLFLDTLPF
# In short: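 Endpoint: reporter mRNA increase relative to DMSO. HepG2 cells transfected with reporter units, treated 24 h; RNA processed by RT-PCR, labelling, HpaI digestion and capillary electrophoresis.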
# [6] = biological target: Transcriptional activator Myb (Homo sapiens) (UniProt P10242); assay: ATG_Myb_CIS: Attagene CIS-FACTORIAL HepG2 Assay for human Myeloblastosis (Myb) Proto-Oncogene Transcription Factor (AID 2282986); conditions: HepG2 Attagene CIS-FACTORIAL Myb reporter transcription; actives raise or lower the signal
# Sequence of Transcriptional activator Myb (Homo sapiens) (P10242 whole entry, looked up): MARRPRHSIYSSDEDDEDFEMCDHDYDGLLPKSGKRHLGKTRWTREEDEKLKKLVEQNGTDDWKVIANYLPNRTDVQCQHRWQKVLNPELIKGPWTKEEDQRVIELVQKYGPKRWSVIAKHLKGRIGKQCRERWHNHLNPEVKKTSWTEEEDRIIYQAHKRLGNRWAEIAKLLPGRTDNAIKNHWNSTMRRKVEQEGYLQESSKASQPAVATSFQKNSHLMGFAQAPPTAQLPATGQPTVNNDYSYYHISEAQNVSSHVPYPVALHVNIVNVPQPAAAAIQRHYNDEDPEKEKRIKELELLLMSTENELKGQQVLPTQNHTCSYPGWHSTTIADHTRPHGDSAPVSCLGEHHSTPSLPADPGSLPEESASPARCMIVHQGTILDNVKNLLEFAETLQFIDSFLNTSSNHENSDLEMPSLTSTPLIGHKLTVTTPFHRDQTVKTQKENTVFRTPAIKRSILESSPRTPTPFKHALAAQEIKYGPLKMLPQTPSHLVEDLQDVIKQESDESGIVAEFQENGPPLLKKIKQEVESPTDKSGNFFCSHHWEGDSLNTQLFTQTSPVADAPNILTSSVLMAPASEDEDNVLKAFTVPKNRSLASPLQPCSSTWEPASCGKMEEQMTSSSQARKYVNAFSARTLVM
# In short: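 Reporter mRNA is quantified by RT-PCR and capillary electrophoresis 24 h after dosing HepG2 cells transfected with cis-regulated reporter units, which track endogenous transcription factor activity. Gain and loss of signal are fitted versus DMSO baseline.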
# [7] = biological target: Nuclear respiratory factor 1 (Homo sapiens) (UniProt Q16656); assay: ATG_NRF1_CIS: Attagene CIS-FACTORIAL HepG2 Assay for human Nuclear Respiratory Factor 1 (NRF1) Orphan Gene (AID 2282987); conditions: HepG2 NRF1 cis-element reporter, Attagene multiplex; actives raise or lower the signal
# Sequence of Nuclear respiratory factor 1 (Homo sapiens) (Q16656 whole entry, looked up): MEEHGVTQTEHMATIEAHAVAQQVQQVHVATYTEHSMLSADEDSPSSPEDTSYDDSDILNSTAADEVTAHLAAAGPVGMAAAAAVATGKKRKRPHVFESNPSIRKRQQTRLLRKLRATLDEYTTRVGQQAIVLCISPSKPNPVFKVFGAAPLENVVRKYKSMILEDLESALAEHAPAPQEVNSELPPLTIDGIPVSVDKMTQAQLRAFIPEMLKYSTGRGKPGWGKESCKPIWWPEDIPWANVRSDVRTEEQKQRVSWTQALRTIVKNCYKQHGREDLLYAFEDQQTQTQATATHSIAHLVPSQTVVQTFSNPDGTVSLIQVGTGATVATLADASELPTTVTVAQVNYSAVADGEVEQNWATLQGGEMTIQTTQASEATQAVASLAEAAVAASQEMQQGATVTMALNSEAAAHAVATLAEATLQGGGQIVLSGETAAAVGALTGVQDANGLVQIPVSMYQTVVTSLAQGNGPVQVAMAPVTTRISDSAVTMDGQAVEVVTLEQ
# In short: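 Endogenous NRF1-driven reporter transcription in transfected HepG2 cells after 24 h treatment. Readout: RT-PCR products, 6-FAM labelled and resolved by capillary electrophoresis; changes fitted both directions relative to DMSO.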
# [8] = ATG_NFI_CIS: Attagene CIS-FACTORIAL HepG2 Assay for human Nuclear Factor I (NFI) (AID 2282989); conditions: HepG2 cis-regulatory reporter, NFI response element transcription; actives raise or lower the signal
# In short: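 Transient MRTU transfection of HepG2 → 24 h chemical dosing → total RNA, oligo(dT) RT → PCR, 6-FAM primer extension, HpaI cut → capillary electrophoresis. Endpoint fitted bidirectionally relative to DMSO.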
# [9] = biological target: Myc proto-oncogene protein (Homo sapiens) (UniProt P01106); assay: ATG_Myc_CIS: Attagene CIS-FACTORIAL HepG2 Assay for human Myelocytomatosis (Myc) Proto-Oncogene Transcription Factor (AID 2282990); conditions: HepG2, Attagene cis-reporter transcription factor activity; actives raise or lower the signal
# Sequence of Myc proto-oncogene protein (Homo sapiens) (P01106 whole entry, looked up, the tested form may be a part): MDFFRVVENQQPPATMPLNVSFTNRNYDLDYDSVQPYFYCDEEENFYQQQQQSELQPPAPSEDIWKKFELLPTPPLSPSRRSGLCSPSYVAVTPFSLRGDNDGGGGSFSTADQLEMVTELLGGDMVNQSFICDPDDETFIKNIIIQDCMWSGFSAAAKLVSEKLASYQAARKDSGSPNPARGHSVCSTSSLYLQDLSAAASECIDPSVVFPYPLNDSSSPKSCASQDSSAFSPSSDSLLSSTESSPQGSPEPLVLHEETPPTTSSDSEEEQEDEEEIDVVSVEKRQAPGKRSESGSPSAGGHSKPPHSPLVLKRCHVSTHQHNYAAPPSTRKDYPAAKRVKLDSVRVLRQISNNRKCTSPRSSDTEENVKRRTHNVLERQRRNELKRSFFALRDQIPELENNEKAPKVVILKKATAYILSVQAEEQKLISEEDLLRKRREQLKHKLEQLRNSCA
# In short: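 Fluorescence intensity of reporter-specific cDNA fragments, separated by capillary electrophoresis, gives the signal. Transfected HepG2 cells carrying cis-promoter reporter constructs are incubated with compound for 24 h; DMSO serves as baseline.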
# [10] = ATG_NF_kB_CIS: Attagene CIS-FACTORIAL HepG2 Assay for human Nuclear Factor Kappa B (NF-kB) (AID 2282991); conditions: HepG2 Attagene cis-factorial NF-kB reporter mRNA; actives raise or lower the signal
# In short: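 Readout is reporter transcript level, gain or loss versus DMSO, measured 24 h post-dose via RT-PCR, fluorescent labelling and capillary electrophoresis. Human HepG2 liver cells carried transiently transfected CIS reporter constructs reflecting endogenous factors.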
# [11] = ATG_NRF2_ARE_CIS: Attagene CIS-FACTORIAL HepG2 Assay for human Nuclear Factor Erythroid 2 Related Factor 2 (NFR2) response to Antioxidant Response Elements (ARE) (AID 2282992); conditions: HepG2 Attagene ARE/NRF2 reporter, transcription factor activity; actives raise or lower the signal
# In short: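 Endogenous transcription factor activity read out as reporter transcript levels (RT-PCR plus capillary electrophoresis, fluorescence) in transiently transfected HepG2 cells. Measured at 24 h after dosing; gain or loss of signal fitted versus DMSO.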
# [12] = ATG_Oct_MLP_CIS: Attagene CIS-FACTORIAL HepG2 Assay for human Octamer-Binding Transcription Factor (Oct) (AID 2282993); conditions: HepG2 Attagene cis-factorial Oct reporter, mRNA; actives raise or lower the signal
# In short: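 Transient MRTU transfection of HepG2 → 24 h compound treatment → RNA isolation, reverse transcription, PCR → 6-FAM primer extension, HpaI digest → capillary electrophoresis. Activity fitted both directions against DMSO.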
# [13] = biological target: Cellular tumor antigen p53 (Homo sapiens) (UniProt P04637); assay: ATG_p53_CIS: Attagene CIS-FACTORIAL HepG2 Assay for human p53 Transcription Factor (AID 2282994); conditions: HepG2 p53 cis-element reporter, Attagene mRNA; actives raise or lower the signal
# Sequence of Cellular tumor antigen p53 (Homo sapiens) (P04637 whole entry, looked up): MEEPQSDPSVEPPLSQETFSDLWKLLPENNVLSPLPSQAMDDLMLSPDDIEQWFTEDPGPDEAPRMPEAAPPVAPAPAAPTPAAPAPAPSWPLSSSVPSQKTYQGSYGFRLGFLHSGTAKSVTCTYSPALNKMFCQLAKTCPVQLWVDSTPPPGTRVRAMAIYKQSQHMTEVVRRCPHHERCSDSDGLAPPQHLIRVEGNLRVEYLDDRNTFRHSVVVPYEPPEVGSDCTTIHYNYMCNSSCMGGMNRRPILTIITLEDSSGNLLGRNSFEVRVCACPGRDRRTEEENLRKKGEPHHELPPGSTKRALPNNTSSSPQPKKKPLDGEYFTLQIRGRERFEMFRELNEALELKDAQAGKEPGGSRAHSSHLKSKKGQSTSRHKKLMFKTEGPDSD
# In short: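 Endogenous p53 activity read in transiently transfected HepG2 from a cis-element-driven reporter transcript after 24 h exposure. RNA reverse-transcribed, PCR-amplified, fluorescently labelled and sized by capillary electrophoresis; gain or loss fitted against DMSO baseline.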
# [14] = BSK_3C_TissueFactor: BioMAP Diversity Plus: 3C Assay for Tissue Factor Biomarker Activity (AID 2282997); conditions: BioMAP 3C HUVEC, tissue factor biomarker readout; actives raise or lower the signal
# In short: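 Tissue factor on primary human umbilical vein endothelium was read by ELISA 24 h after dosing, gain or loss relative to DMSO. Cytotoxicity ran alongside via SRB (0.1%, TCA-fixed, 560 nm).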
# [15] = BSK_3C_uPAR: BioMAP Diversity Plus: 3C Assay for Urokinase-type plasminogen activator receptor (uPAR) Biomarker Activity (AID 2282998); conditions: BioMAP 3C HUVEC, uPAR biomarker ELISA; actives raise or lower the signal
# In short: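 ELISA readout of uPAR on human vascular endothelium (umbilical vein primary cells), taken 24 h after chemical dosing. Increases and decreases are both fitted relative to DMSO vehicle.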
# [16] = BSK_3C_VCAM1: BioMAP Diversity Plus: 3C Assay for Vascular cell adhesion molecule 1 (VCAM1) Biomarker Activity (AID 2282999); conditions: BioMAP 3C HUVEC, VCAM1 ELISA, cytokine-stimulated; actives raise or lower the signal
# In short: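 HUVEC primary cells, 24 h compound exposure; VCAM-1 by ELISA; gain/loss of signal fitted bidirectionally vs DMSO baseline.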
# [17] = BSK_4H_Eotaxin3: BioMAP Diversity Plus: 4H Assay for Eotaxin 3 Biomarker Activity (AID 2283000); conditions: primary human endothelial cells (HUVEC); actives raise or lower the signal;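 for outcome: CCL26 protein level quantified by ELISA in parallel with SRB cytotoxicity check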
# In short: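 Human umbilical vein endothelial cells (BSK_4H system) dosed with test chemical; Eotaxin-3 (CCL26) measured by ELISA 24 h after dosing. Bidirectional curve fitting relative to DMSO negative control as baseline.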
# [18] = biological target: human Peroxisome Proliferator-activated Receptor alpha (PPARa), PPARA (gene 5465) (UniProt Q07869); assay: ATG_PPARa_TRANS: Attagene TRANS-FACTORIAL HepG2 Assay for human Peroxisome Proliferator-activated Receptor alpha (PPARa) (AID 2283001; active = hit-call score of the fitted dose curve at least 0.9, where 1 is the maximum;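 for AC50: potency for gain of reporter signal over DMSO so agonist or activator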)
# Sequence of human Peroxisome Proliferator-activated Receptor alpha (PPARa), PPARA (gene 5465) (Q07869 whole entry, looked up): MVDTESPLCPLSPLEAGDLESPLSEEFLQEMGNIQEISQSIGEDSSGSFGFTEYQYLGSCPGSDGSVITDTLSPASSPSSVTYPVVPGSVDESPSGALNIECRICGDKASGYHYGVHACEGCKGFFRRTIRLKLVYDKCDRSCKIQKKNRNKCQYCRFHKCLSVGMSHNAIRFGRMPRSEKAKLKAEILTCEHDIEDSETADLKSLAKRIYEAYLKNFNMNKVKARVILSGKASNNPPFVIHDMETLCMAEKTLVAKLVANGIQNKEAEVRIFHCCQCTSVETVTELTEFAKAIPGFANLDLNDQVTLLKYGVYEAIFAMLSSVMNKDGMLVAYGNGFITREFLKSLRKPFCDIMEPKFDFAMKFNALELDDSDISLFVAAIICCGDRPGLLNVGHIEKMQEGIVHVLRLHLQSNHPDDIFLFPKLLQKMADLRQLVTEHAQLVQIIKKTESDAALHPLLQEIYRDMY
# In short: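 HepG2, transient MRTU transfection, 24 h treatment. RT-PCR → FAM labelling → capillary electrophoresis. Fit vs DMSO, positive direction.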
# [19] = biological target: human Peroxisome Proliferator-activated Receptor delta (PPARd), PPARD (gene 5467) (UniProt Q03181); assay: ATG_PPARd_TRANS: Attagene TRANS-FACTORIAL HepG2 Assay for human Peroxisome Proliferator-activated Receptor delta (PPARd) (AID 2283002; active = hit-call score of the fitted dose curve at least 0.9, where 1 is the maximum)
# Sequence of human Peroxisome Proliferator-activated Receptor delta (PPARd), PPARD (gene 5467) (Q03181 whole entry, looked up, the tested form may be a part): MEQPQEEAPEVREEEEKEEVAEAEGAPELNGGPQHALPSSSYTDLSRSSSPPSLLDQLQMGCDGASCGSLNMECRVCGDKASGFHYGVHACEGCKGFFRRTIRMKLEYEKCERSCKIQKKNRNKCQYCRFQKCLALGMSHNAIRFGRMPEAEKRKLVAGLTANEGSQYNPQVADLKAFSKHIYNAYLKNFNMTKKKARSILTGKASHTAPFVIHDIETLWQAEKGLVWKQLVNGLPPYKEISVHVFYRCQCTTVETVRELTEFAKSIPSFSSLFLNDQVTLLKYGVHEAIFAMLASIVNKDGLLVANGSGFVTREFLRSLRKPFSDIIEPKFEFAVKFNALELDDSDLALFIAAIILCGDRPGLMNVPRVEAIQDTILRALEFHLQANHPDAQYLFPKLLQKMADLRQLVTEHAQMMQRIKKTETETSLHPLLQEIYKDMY
# In short: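 Fluorescence from capillary electrophoresis of labelled RT-PCR reporter fragments gives the signal; DMSO sets baseline. Cells: HepG2 transiently carrying GAL4-UAS reporter units plus chimeric nuclear receptor-Gal4 proteins, exposed to chemicals for 24 h.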
# [20] = ATG_M_32_TRANS: Attagene TRANS-FACTORIAL HepG2 Assay for M32 Transcription Factor (Internal Marker) (AID 2282984; active = hit-call score of the fitted dose curve at least 0.9, where 1 is the maximum;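 note: transcript level of a background control reporter unit measured by RT-PCR and capillary electrophoresis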); conditions: HepG2 Attagene TRANS M32 internal marker reporter
# In short: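 Internal-marker readout from a multiplexed transcription reporter panel. HepG2 cells were transfected with GAL4-UAS reporter units, treated 24 hours, and reporter transcript levels determined by fluorescence after RT-PCR and capillary separation.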
smiles,measurement,setting,value
COc1cccc(-c2ccc(/C=C\CN3CCCCCC3)cc2Cl)c1,outcome,[1],inactive
same,outcome,[2],inactive
same,outcome,[3],inactive
same,outcome,[4],inactive
same,outcome,[5],inactive
same,outcome,[6],inactive
same,outcome,[7],inactive
same,outcome,[8],inactive
same,outcome,[9],inactive
same,outcome,[10],inactive
same,AC50,[11],9.89 µM (active)
same,AC50,[12],11 µM (active)
same,outcome,[13],inactive
same,AC50,[14],31.5 µM (active)
same,AC50,[15],24.3 µM (active)
same,AC50,[16],33.1 µM (active)
same,AC50,[17],28 µM (active)
same,outcome,[18],inactive
same,outcome,[19],inactive
C=CCCCCCCCCC(=O)O,outcome,[1],inactive
same,outcome,[2],inactive
same,outcome,[20],inactive
same,outcome,[5],inactive
same,outcome,[7],inactive
same,outcome,[8],inactive
same,outcome,[9],inactive
same,outcome,[10],inactive
same,outcome,[11],inactive
same,outcome,[12],inactive
same,outcome,[13],inactive
same,outcome,[14],inactive
same,outcome,[15],inactive
same,outcome,[16],inactive
same,outcome,[17],inactive
same,AC50,[18],26.7 µM (active)
CCCCC(CC)COC(=O)c1ccc(C(=O)OCC(CC)CCCC)cc1 (stereo not given),outcome,[1],inactive
same,outcome,[3],inactive
same,outcome,[4],inactive
same,outcome,[7],inactive
same,outcome,[8],inactive
same,outcome,[9],inactive
same,outcome,[11],inactive
same,outcome,[12],inactive
same,outcome,[13],inactive
same,outcome,[14],inactive
same,outcome,[15],inactive
same,outcome,[16],inactive
same,outcome,[17],inactive
Cc1ccc(S(=O)(=O)O)cc1C,outcome,[1],inactive
same,outcome,[3],inactive
same,outcome,[20],inactive
same,outcome,[5],inactive
same,outcome,[7],inactive
same,outcome,[8],inactive
same,outcome,[9],inactive
same,outcome,[11],inactive
same,outcome,[12],inactive
same,outcome,[13],inactive
same,outcome,[14],inactive
same,outcome,[15],inactive
same,outcome,[16],inactive
same,outcome,[17],inactive
same,outcome,[18],inactive
same,outcome,[19],inactive
Cn1c(=O)cc(Oc2ccc(F)cc2F)c2cnc(NCC(C)(C)O)nc21,outcome,[1],inactive
same,outcome,[2],inactive
same,outcome,[3],inactive
same,outcome,[4],inactive
same,outcome,[20],inactive
same,outcome,[6],inactive
same,AC50,[7],51.6 µM (active)
same,AC50,[8],9.46 µM (active)
same,outcome,[9],inactive
same,outcome,[11],inactive
same,outcome,[12],inactive
same,AC50,[13],41.7 µM (active)
same,AC50,[14],1.4 µM (active)
same,outcome,[15],inactive
same,outcome,[16],inactive
same,outcome,[17],inactive
COc1ccc(-n2nc(C(F)F)cc2-c2ccc(S(C)=O)cc2)cc1 (stereo not given),outcome,[1],inactive
same,outcome,[2],inactive
same,outcome,[3],inactive
same,outcome,[20],inactive
same,outcome,[6],inactive
same,outcome,[7],inactive
same,outcome,[8],inactive
same,outcome,[9],inactive
same,outcome,[10],inactive
same,outcome,[11],inactive
same,outcome,[12],inactive
same,outcome,[13],inactive
same,outcome,[14],inactive
same,outcome,[15],inactive
same,outcome,[16],inactive
same,outcome,[17],inactive
same,outcome,[19],inactive
CCCN(C1CCN(C(=O)C2CCNCC2)CC1)[C@@H]1CCc2ccc(OC)cc2C1,outcome,[1],inactive
same,outcome,[2],inactive
same,outcome,[3],inactive
same,outcome,[20],inactive
same,outcome,[5],inactive
same,outcome,[7],inactive
same,outcome,[8],inactive
same,AC50,[9],175 µM (active)
same,AC50,[10],186 µM (active)
same,AC50,[11],26.2 µM (active)
same,AC50,[12],178 µM (active)
same,AC50,[13],155 µM (active)
same,outcome,[14],inactive
same,outcome,[15],inactive
same,outcome,[16],inactive
same,outcome,[17],inactive
same,AC50,[18],146 µM (active)
same,outcome,[19],inactive
